The source of these data is paper PMC5700166.

Where a chain is given by its changes, count along the chain named.

Assay in all cases: protein-binding microarray (PBM); PBM: ~300 nM protein, 6 mM HEPES pH 7.8, 80 mM KCl, 0.5 mM EDTA, 0.5 mM EGTA, 6% glycerol, 35 ng/ul poly-dIdC, 1% milk, 1 h, room temperature; Ap Aiptasia and Nv Nematostella (sea anemones) / Co Capsaspora / Aq Amphimedon (sponge) / Dm Drosophila / Hu human; RHD is the Rel homology domain; high values mean tight binding
What all share (conditions): dsDNA, one strand shown

One assay deals with T1, GST-Ap-NF-kB RHD (Exaiptasia pallida (Aiptasia), UniProt A0A913YAJ5 2-422).
T1 sequence: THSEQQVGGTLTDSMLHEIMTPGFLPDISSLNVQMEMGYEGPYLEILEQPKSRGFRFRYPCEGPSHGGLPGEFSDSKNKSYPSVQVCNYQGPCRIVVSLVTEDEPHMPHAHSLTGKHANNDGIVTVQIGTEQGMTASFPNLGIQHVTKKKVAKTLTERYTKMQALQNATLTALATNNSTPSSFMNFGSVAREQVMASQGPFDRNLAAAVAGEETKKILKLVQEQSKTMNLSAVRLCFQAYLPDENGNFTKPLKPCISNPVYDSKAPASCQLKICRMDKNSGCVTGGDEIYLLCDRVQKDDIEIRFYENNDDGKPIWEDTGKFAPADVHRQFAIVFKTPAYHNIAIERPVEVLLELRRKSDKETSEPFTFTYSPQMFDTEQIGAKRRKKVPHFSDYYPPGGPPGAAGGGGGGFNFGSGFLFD

Assay [1] concerns the target T2, GST-Nv-NF-kB (Cys allele) (Nematostella vectensis, UniProt E5G601 2-411).
T2 sequence: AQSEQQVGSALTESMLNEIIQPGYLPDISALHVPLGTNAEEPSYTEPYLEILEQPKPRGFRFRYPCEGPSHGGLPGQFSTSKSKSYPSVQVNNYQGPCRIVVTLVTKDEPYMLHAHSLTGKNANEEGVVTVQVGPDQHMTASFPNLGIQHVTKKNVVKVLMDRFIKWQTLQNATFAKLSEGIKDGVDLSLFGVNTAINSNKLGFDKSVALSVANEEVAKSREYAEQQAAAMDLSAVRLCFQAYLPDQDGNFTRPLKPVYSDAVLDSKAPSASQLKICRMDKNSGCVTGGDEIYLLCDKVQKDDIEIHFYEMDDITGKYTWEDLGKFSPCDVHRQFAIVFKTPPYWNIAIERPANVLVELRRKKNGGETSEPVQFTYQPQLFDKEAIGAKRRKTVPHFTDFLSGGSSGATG

Assay [2] addresses T3, GST-Nv-NF-kB (Ser allele) (Nematostella vectensis, UniProt A7UNT2 2-411).
T3 sequence: T2 sequence with Q21R, C66S, S207N, E215Q, V217A, E225K, A268E, D399E

A further assay deals with T4, GST-Co-NF-kB (Capsaspora owczarzaki, UniProt F1ARL5 200-546).
T4 sequence: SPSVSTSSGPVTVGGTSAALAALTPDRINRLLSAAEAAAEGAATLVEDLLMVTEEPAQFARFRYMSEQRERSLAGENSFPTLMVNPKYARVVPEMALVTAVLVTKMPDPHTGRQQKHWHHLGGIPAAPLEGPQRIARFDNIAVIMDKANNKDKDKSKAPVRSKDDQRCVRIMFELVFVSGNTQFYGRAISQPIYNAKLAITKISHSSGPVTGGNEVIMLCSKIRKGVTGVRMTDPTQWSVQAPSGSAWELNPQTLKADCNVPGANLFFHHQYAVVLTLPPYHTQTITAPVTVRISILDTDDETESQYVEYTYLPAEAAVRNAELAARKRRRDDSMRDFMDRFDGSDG

Another assay has as its target T5, GST-Dm-Relish (Drosophila melanogaster, UniProt Q94527 99-473).
T5 sequence: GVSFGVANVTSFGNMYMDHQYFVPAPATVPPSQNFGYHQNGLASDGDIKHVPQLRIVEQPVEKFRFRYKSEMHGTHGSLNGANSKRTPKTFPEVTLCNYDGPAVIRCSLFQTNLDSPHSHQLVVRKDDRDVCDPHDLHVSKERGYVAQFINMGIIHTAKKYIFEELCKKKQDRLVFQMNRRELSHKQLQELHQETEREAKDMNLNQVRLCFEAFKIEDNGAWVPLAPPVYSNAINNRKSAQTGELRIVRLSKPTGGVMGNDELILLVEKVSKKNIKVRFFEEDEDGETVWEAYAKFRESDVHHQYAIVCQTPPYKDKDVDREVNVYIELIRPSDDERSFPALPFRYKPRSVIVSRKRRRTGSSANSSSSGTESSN

The target in a further assay is T6, GST-Aq-NF-kB (Amphimedon queenslandica, UniProt A9Y5G7 2-389).
T6 sequence: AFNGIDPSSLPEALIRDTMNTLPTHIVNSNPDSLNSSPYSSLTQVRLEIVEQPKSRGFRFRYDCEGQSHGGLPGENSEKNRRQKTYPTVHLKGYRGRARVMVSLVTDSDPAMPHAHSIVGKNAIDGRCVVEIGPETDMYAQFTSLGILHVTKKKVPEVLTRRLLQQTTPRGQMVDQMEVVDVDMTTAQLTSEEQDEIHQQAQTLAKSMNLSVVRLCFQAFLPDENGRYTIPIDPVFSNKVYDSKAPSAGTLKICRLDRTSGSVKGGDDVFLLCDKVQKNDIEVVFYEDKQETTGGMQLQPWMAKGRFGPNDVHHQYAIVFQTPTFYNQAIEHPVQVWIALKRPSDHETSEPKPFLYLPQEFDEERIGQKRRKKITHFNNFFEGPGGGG

In the next assay the target is GST-Hu-p50 (Homo sapiens, UniProt P19838 7-356).
Sequence of GST-Hu-p50 (P19838 7-356): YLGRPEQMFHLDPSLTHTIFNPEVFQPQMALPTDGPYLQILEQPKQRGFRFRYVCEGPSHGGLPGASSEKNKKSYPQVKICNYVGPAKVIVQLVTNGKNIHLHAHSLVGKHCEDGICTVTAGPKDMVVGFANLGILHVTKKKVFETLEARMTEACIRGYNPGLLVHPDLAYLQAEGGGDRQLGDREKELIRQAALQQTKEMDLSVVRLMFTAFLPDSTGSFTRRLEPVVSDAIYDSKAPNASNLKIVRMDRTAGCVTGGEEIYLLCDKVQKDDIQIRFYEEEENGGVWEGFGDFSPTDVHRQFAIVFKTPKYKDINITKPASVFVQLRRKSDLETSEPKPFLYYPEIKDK

For the sequence “CCGATTAACATCAAAAGAGTCCCTGATGTTAATCGGGTCTTGATTCGCTTGACGCTGCTG”, the binding signal in the assay with GST-Ap-NF-kB RHD was found to be 5.39 z-score; in assay [1] it was 5.99 z-score; in assay [2], 5.71 z-score; with GST-Co-NF-kB, 1.5 z-score; with GST-Dm-Relish, 5.32 z-score; with GST-Aq-NF-kB, 5.91 z-score. The sequence also yielded a binding signal in the assay with GST-Hu-p50 of 4.6 z-score.

“CCGATTAACATCAAGGGGGTTCCTGATGTTAATCGGGTCTTGATTCGCTTGACGCTGCTG”: the binding signal in the assay with GST-Ap-NF-kB RHD was 9.16 z-score; in assay [1], 6.77 z-score; in assay [2], 6.26 z-score; in the assay with GST-Co-NF-kB, 1.68 z-score; with GST-Dm-Relish, 10.4 z-score; with GST-Aq-NF-kB it was 7.2 z-score. For the same sequence, the binding signal in the assay with GST-Hu-p50 is 6.65 z-score.

Regarding “CCGATTAACATCACGTGATTCCCTGATGTTAATCGGGTCTTGATTCGCTTGACGCTGCTG”, the binding signal with GST-Ap-NF-kB RHD was 2.22 z-score; in assay [1], 2.38 z-score; in assay [2] it was 2.58 z-score; with GST-Co-NF-kB it was 1.63 z-score; in the assay with GST-Dm-Relish it was 8.61 z-score; with GST-Aq-NF-kB it was 3.33 z-score. In addition, the binding signal with GST-Hu-p50 stood at 1.11 z-score.

Consider “CCGATTAACATCAAAAAGTCCCTTGATGTTAATCGGGTCTTGATTCGCTTGACGCTGCTG”, for which the binding signal with GST-Ap-NF-kB RHD is 7.48 z-score; in assay [1], 10.3 z-score; in assay [2] it was 9.76 z-score; in the assay with GST-Co-NF-kB, 1.63 z-score; with GST-Dm-Relish, 8.86 z-score; with GST-Aq-NF-kB, 8.25 z-score. For the same sequence, the binding signal with GST-Hu-p50 stood at 6.97 z-score.

Take “CCGATTAACATCAAAACCTCCCCTGATGTTAATCGGGTCTTGATTCGCTTGACGCTGCTG”: the binding signal in the assay with GST-Ap-NF-kB RHD amounted to 5.96 z-score; in assay [1], 5.34 z-score; in assay [2], 7 z-score; with GST-Co-NF-kB, 6.47 z-score; with GST-Dm-Relish, 3.36 z-score; in the assay with GST-Aq-NF-kB, 4.96 z-score. The same sequence showed a binding signal with GST-Hu-p50 of 4.55 z-score.

“CCGATTAACATCAGGGGAAGACCTGATGTTAATCGGGTCTTGATTCGCTTGACGCTGCTG”: the binding signal turned out to be 5.91 z-score with GST-Ap-NF-kB RHD; 7.98 z-score in assay [1]; 6.51 z-score in assay [2]; 5.23 z-score in the assay with GST-Co-NF-kB; 8.75 z-score with GST-Dm-Relish; 7.72 z-score with GST-Aq-NF-kB. The binding signal in the assay with GST-Hu-p50 turned out to be 4.98 z-score.

Turning to “CCGATTAACATCACTCATCCCCGTGATGTTAATCGGGTCTTGATTCGCTTGACGCTGCTG”, the binding signal in the assay with GST-Ap-NF-kB RHD worked out at 1.85 z-score; in assay [1] it was 3.17 z-score; in assay [2], 3.8 z-score; with GST-Co-NF-kB it was 2.78 z-score; with GST-Dm-Relish it was 2.33 z-score; in the assay with GST-Aq-NF-kB it was 2.51 z-score. The sequence also displayed a binding signal with GST-Hu-p50 of 2.23 z-score.

On to “CCGATTAACATCATGGGGAAAAATGATGTTAATCGGGTCTTGATTCGCTTGACGCTGCTG”, for which the binding signal with GST-Ap-NF-kB RHD was 5.03 z-score; in assay [1] it was 6.62 z-score; in assay [2], 8.82 z-score; with GST-Co-NF-kB, 9.78 z-score; with GST-Dm-Relish, 2.39 z-score; in the assay with GST-Aq-NF-kB it was 4.9 z-score. For the same sequence, the binding signal with GST-Hu-p50 came out at 5.43 z-score.

Turning to “CCGATTAACATCAAGGGAGTTCCTGATGTTAATCGGGTCTTGATTCGCTTGACGCTGCTG”, the binding signal in the assay with GST-Ap-NF-kB RHD stood at 4.53 z-score; in assay [1], 4.56 z-score; in assay [2], 2.92 z-score; in the assay with GST-Co-NF-kB it was 1.22 z-score; with GST-Dm-Relish it was 5.02 z-score; with GST-Aq-NF-kB it was 5.71 z-score. In the assay with GST-Hu-p50, the binding signal is 3.7 z-score.

For “CCGATTAACATCAGGGGGATTTATGATGTTAATCGGGTCTTGATTCGCTTGACGCTGCTG”, the binding signal in the assay with GST-Ap-NF-kB RHD worked out at 8.91 z-score; in assay [1] it was 9.22 z-score; in assay [2], 10 z-score; with GST-Co-NF-kB it was 6.7 z-score; in the assay with GST-Dm-Relish it was 8.87 z-score; in the assay with GST-Aq-NF-kB it was 7.3 z-score. The binding signal in the assay with GST-Hu-p50 amounted to 7.42 z-score.

With “CCGATTAACATCACCGGGGATAGTGATGTTAATCGGGTCTTGATTCGCTTGACGCTGCTG”, the binding signal with GST-Ap-NF-kB RHD is 3.55 z-score; in assay [1], 2.68 z-score; in assay [2], 3.34 z-score; with GST-Co-NF-kB, 3.83 z-score; with GST-Dm-Relish, 2.1 z-score; in the assay with GST-Aq-NF-kB, 1.82 z-score. This sequence gave a binding signal in the assay with GST-Hu-p50 of 2.98 z-score.
